Measured values: PubChem BioAssay (NCI)
Compounds without any hit were thinned out: in the full panel of roughly 83,000, 20% have a hit.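 Cell lines were cultured in 96-well plates, exposed to a single compound concentration, and assessed for percent growth 48 hours later.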 Active and inactive are the calls of the source.

Tested on: IGROV1 ovarian
Assay: NCI-60 one-dose screen, 48 h (100 = growth as untreated, 0 = no growth, -100 = all killed)
Conditions: 10 µM unless noted
Description: Growth inhibition of the IGROV1 human tumor cell line is measured as a screen for anti-cancer activity. Cells are grown in 96 well plates and exposed to the test compound for 48 hours. Compounds are tested at a single concentration, which is 10^-5 M for most compounds. The reported endpoint is percent growth (GI% or GIPRCNT), where numbers from 0 - 100% represent growth inhibition, and numbers from -100% - 0 represent cell death. For example, a value of 40 represents 60% growth inhibition. A value of 0 means no net growth occurred over the course of the experiment. A value of -40 indicates 40% of cells at the beginning of the experiment died by the end of the experiment. A value of -100 means all cells are dead at the end of the experiment.
NCI-60 Human Tumor Cell Lines Screen was performed using the standard one-dose NCI protocol, which is described in more detail at https://dtp.cancer.gov/discovery_development/nci-60/default.htm.
Compounds with GIPRCNT values below 10 were considered active. Activity score was based on GIPRCNT using the following formula: […]
Score is 0 for GIPRCNT values of 100 or above, 50 for GIPRCNT values of 0, and 100 for GIPRCNT values of -100.

Row | Structure (SMILES) | growth
1 | Cc1sc2c(c1C)c(=O)nc1c(-c3nc(-c4ccc(F)cc4)no3)n[nH]n12 | 102% (inactive)
2 | O=C(CSc1nccc(=O)[nH]1)Nc1ccc(-c2nc3ccccc3[nH]2)cc1 | 102% (inactive)
3 | C/C(=N/NC(N)=S)c1ccc(Nc2nc(SCC(C)C)nc(-c3ccc(F)cc3)c2C#N)cc1 | 21.2% (inactive)
4 | CCOC(=O)c1c(Nc2ccccc2)nn2c(N)c(C#N)c(-c3ccc(OC)cc3)nc12 | 85.5% (inactive)
5 | CSCCC(C(=O)O)N1C(=O)/C(=C/c2ccc(O)c(O)c2)SC1=S (stereo not given) | 98.9% (inactive)
6 | O=c1[nH]c2ccccc2cc1CSc1ccccc1Nc1nccc(-c2ccc(C(F)(F)F)cc2)n1 | 67.8% (inactive)
7 | COc1cccc(N2CCN(c3ncnc4c3[nH]c3ccc(F)cc34)C[C@@H]2C)c1 | -30.2% (active)
8 | COc1ccc(-c2nn3c(-c4ccccc4F)nnc3s2)cc1 | 57.3% (inactive)
9 | C[C@@H]1CN(c2ccc3ncc(C#Cc4cncc(C(=O)Nc5ccc(CN6CCN(C)CC6)c(C(F)(F)F)c5)c4)n3n2)C[C@H](C)O1 | -5.72% (active)
10 | COC(=O)C(C)NS(=O)(=O)/N=C1\NC(=O)NC1=C(Cl)Cl (stereo not given) | 104% (inactive)
11 | N#Cc1c(-c2ccc(Cl)cc2)nc2c(-c3ccccc3)c(Nc3ccccc3)nn2c1N | 56.4% (inactive)
12 | O=C1Nc2cc(Cl)ccc2/C1=C\c1ccc(OCc2ccc([N+](=O)[O-])cc2)cc1 | 64.5% (inactive)
13 | OC1CCN(CCCOc2c3ccccc3nc3c2oc2ccccc23)CC1 | -37.2% (active)
14 | Nc1c(C(=O)c2ccc(Br)cc2)oc2nc(-c3cnccn3)cc(-c3cccs3)c12 | 97.4% (inactive)
15 | COc1ccc(N/N=C/c2c(-c3ccc(S(C)(=O)=O)cc3)nc3ccccn23)cc1 | 51.9% (inactive)
16 | C/C(=C(/c1ccc(Cl)cc1)c1ccc(OCCN)cc1)c1ccc(C)cc1 | 100% (inactive)
17 | Cc1sc2nc(NCc3ccccc3Cl)[nH]c(=O)c2c1C | 90.6% (inactive)
18 | NS(=O)(=O)c1cccc(Nc2nc(SCC(=O)c3ccc(Br)cc3)nc3ccccc23)c1 | 85.4% (inactive)
19 | COc1ccc(/C=N/NC(=O)c2[nH]c3ccc(Br)cc3c2-c2ccccc2)s1 | 18% (inactive)
20 | O=C1Nc2cc(Cl)ccc2/C1=C\c1ccc(OCc2ccc(Br)cc2F)cc1 | -88.8% (active)

Row | Structure (SMILES) | growth
21 | O=C(O)CCCCCN1C(=O)/C(=C/c2ccc(O)c(O)c2)SC1=S | 106% (inactive)
22 | Cc1c(NC(=O)CSc2nc3sc4c(c3c(=O)n2-c2ccc(Cl)cc2)CCCC4)c(=O)n(-c2ccccc2)n1C | 84.9% (inactive)
23 | C=CCn1c(SCC(=O)c2ccccc2)nnc1-c1c[nH]c2ccccc12 | 88.4% (inactive)
24 | COc1ccc(C(=O)/C=C/c2ccc(Oc3nc(NCCO)nc(N4CCOCC4)n3)c(OC)c2)cc1 | 78.6% (inactive)
25 | CN(C)CCCOc1c2ccc(Cl)cc2nc2c1oc1ccccc12 | -8.93% (active)
26 | O=C(N/N=C/c1ccc(Cl)s1)c1[nH]c2ccc(Br)cc2c1-c1ccccc1 | 19.5% (inactive)
27 | COc1ccc(C(=O)/C=C/c2ccc(OCc3ccc(C)cc3)c(OC)c2)cc1OC | 84% (inactive)
28 | CC(C)(C)OC(=O)N1C(=O)c2c(c3c4ccccc4[nH]c3c3ccc4ccccc4c23)C1=O | 52.7% (inactive)
29 | O=C(c1ccc(Cl)cc1)C1[C@H](c2ccc(Cl)cc2)[C@@H](c2ccccc2)NC12C(=O)Nc1ccc(Br)cc12 (stereo not given in full) | 35.9% (inactive)
30 | CN1CCc2c(sc3ncnc(N/N=C/c4ccc(Cl)c(Cl)c4)c23)C1 | 73.2% (inactive)
31 | CCOc1ccc2nc(NC(=O)c3ccc(C(F)(F)F)cc3)sc2c1 | 113% (inactive)
32 | O=C(CCCN1C(=O)/C(=C/c2ccccc2F)SC1=S)N1CCOCC1 | 84.4% (inactive)
33 | O=C(CN1C(=O)/C(=C/c2ccccc2)SC1=S)N1CCOCC1 | 97.4% (inactive)
34 | O=C1NC(=C(Cl)Cl)/C(=N/S(=O)(=O)N2CCCCC2CC2(C(F)(F)F)N=N2)N1 (stereo not given) | -0.053% (active)
35 | CC(C)(C)Nc1nc2c(OCCc3ccccc3)cccn2c1-c1ccc(O)cc1 | 75.4% (inactive)
36 | NS(=O)(=O)c1cccc(Nc2nc(SCC(=O)c3ccc(Cl)cc3)nc3ccccc23)c1 | 76.3% (inactive)
37 | COc1ccc(COc2ccc(/C=C3/C(=O)Nc4cc(Cl)ccc43)cc2)cc1 | 92.4% (inactive)
38 | COc1cccc(OC)c1-c1nnn(C)c1C(=S)N1CCN(c2ccc([N+](=O)[O-])cc2Cl)CC1 | 78.1% (inactive)
39 | Cc1cccc(/C=C/c2nn3c(-c4ccco4)nnc3s2)c1 | 98.6% (inactive)
40 | OC1CCc2c(-c3ccc4ncnc(N5CCc6cc(F)c(Cl)cc65)c4c3)cncc21 (stereo not given) | -13.2% (active)
